Results reported in PubChem BioAssay AID1159580 (chemical genetic matrix, 2015).
Where “and” joins values, the source holds several entries; their conditions need not be identical. Equal entries are not always repeated. Screen size: about 5,500 compounds; about 2,000 (36%) were called active. Roughly 18% stayed inconclusive and do not appear here. Rule as the data show it: active = normalized growth mostly below about 0.91 (no sharp cut-off); inconclusive = no clear call, values can overlap the other calls; inactive = mostly above about 0.92. The list shows a part of the results.

Assay: chemical genetic growth profiling, strain panel (AID 1159580);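 also: tested at 20 µM; growth read once vehicle control cultures reached saturation at 30 °C; 1 = growth at the plate median or of vehicle wells; lower values mean less growth of the strain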
Settings: S. cerevisiae deletion strains, growth OD

Measured: normalized growth

CCC1C(=O)OCC1Cc1cncn1C (stereo not given)
inactive: locus YAL013W, strain DEP1, stronger effect = lower value 1.01 and 0.986 | locus YAL021C, strain ccr4, stronger effect = lower value 1.01 | locus YAL026C, strain drs2, stronger effect = lower value 1.01 and 1.02 | locus YAL030W, strain snc1, stronger effect = lower value 1.03 and 1.01 | locus YAL040C, strain CLN3, stronger effect = lower value 1.04 and 1.02 | locus YBL061C, strain skt5, stronger effect = lower value 1.03 and 1.02 | locus YBR009C, strain hhf1, stronger effect = lower value 1.01 and 1 | locus YBR021W, strain FUR4, stronger effect = lower value 0.985 and 1 | locus YBR023C, strain chs3, stronger effect = lower value 1.03 and 1.02 | locus YBR171W, strain sec66, stronger effect = lower value 1.02 and 1.03 | locus YBR229C, strain ROT2, stronger effect = lower value 1.01 | locus YBR231C, strain swc5, stronger effect = lower value 1.02 and 1.01 | locus YBR279W, strain paf1, stronger effect = lower value 1.03 and 1.01 | locus YCL011C, strain gbp2, stronger effect = lower value 1.03 and 1.02 | locus YCL016C, strain dcc1, stronger effect = lower value 1.03 and 1.02 | locus YCL029C, strain bik1, stronger effect = lower value 1.03 and 0.998 | locus YCL061C, strain MRC1 (second series), stronger effect = lower value 1.01 and 0.993 | locus YCL061C, strain MRC1, stronger effect = lower value 1.01 | locus YCL069W, strain vba3, stronger effect = lower value 1.02 and 1.01 | locus YCR088W, strain abp1, stronger effect = lower value 1.02 and 1 | locus YDL005C, strain med2, stronger effect = lower value 1.01 and 1.03 | locus YDL035C, strain GPR1, stronger effect = lower value 1.01 | locus YDL040C, strain nat1, stronger effect = lower value 1.02 and 1.01 | locus YDL074C, strain BRE1, stronger effect = lower value 1.02 and 1.03 | locus YDL101C, strain DUN1, stronger effect = lower value 1.02 | locus YDL134C, strain PPH21, stronger effect = lower value 1.01 and 1.02 | locus YDL185W, strain tfp1, stronger effect = lower value 1.02 and 1 | locus YDL192W, strain arf1, stronger effect = lower value 1.02 and 1 | locus YDR001C, strain nth1, stronger effect = lower value 1.01 and 1 | locus YDR069C, strain doa4, stronger effect = lower value 1.01 and 1.02 | locus YDR101C, strain arx1, stronger effect = lower value 1.02 and 0.975 | locus YDR137W, strain rgp1, stronger effect = lower value 1.05 and 1.1 | locus YDR159W, strain sac3, stronger effect = lower value 1.01 and 1.02 | locus YDR162C, strain NBP2, stronger effect = lower value 1.01 and 1.05 | locus YDR195W, strain ref2 1 and 0.98 | locus YDR297W, strain sur2, stronger effect = lower value 1.02 | locus YDR318W, strain mcm21, stronger effect = lower value 1.03 and 0.997 | locus YDR334W, strain swr1, stronger effect = lower value 1.01 and 1.02 | locus YDR335W, strain msn5, stronger effect = lower value 1.02 | locus YDR363W, strain ESC2, stronger effect = lower value 1.03 and 1.01 | locus YDR388W, stronger effect = lower value 1.02 and 0.992 | locus YDR392W, strain spt3, stronger effect = lower value 0.976 and 0.974 | locus YDR502C, strain sam2, stronger effect = lower value 1.04 and 1.01 | locus YEL003W, strain gim4, stronger effect = lower value 1.01 and 1.02 | locus YEL037C, strain rad23, stronger effect = lower value 1.01 | locus YEL061C, strain CIN8 (second series), stronger effect = lower value 1.02 and 1.03 | locus YEL061C, strain CIN8, stronger effect = lower value 1.01 | locus YER002W, strain NOP16, stronger effect = lower value 1.02 and 0.975 | locus YER015W, strain faa2, stronger effect = lower value 1.02 and 1.01 | locus YER016W, strain bim1, stronger effect = lower value 1.01 | locus YER110C, stronger effect = lower value 1.02 and 0.99 | locus YER111C, strain swi4, stronger effect = lower value 1.02 | locus YER155C, strain BEM2 (second series), stronger effect = lower value 1.01 and 1.03 | locus YER155C, strain BEM2, stronger effect = lower value 0.99 and 1 | locus YER167W, strain BCK2, stronger effect = lower value 1.01 and 1.02 | locus YFR010W, strain ubp6, stronger effect = lower value 1.03 and 1 | locus YGL078C, strain dbp3, stronger effect = lower value 1.01 and 1 | locus YGL086W, strain mad1, stronger effect = lower value 1 and 0.996 | locus YGL167C, strain pmr1, stronger effect = lower value 1.03 | locus YGL173C, strain kem1, stronger effect = lower value 1.01 | locus YGL227W, strain vid30, stronger effect = lower value 1.02 | locus YGL240W, strain doc1, stronger effect = lower value 1.01 | locus YGL248W, strain PDE1, stronger effect = lower value 1.01 and 1.02 | locus YGL253W, strain hxk2, stronger effect = lower value 1.01 | locus YGR078C, strain PAC10, stronger effect = lower value 1.04 and 1 and 1.02 | locus YGR135W, strain pre9, stronger effect = lower value 1.01 | locus YGR229C, strain SMI1, stronger effect = lower value 1.02 and 1 and 0.999 | locus YGR252W, strain gcn5, stronger effect = lower value 0.969 and 0.983 | locus YHR013C, strain ard1, stronger effect = lower value 1.06 and 1.01 | locus YHR027C, strain rpn1, stronger effect = lower value 1.02 | locus YHR030C, strain SLT2, stronger effect = lower value 1.01 and 0.975 | locus YHR079C, strain IRE1 (second series), stronger effect = lower value 1.03 and 0.989 | locus YHR079C, strain IRE1, stronger effect = lower value 0.975 | locus YHR094C, strain hxt1, stronger effect = lower value 1.02 and 0.997 | locus YHR129C, strain ARP1, stronger effect = lower value 1.01 | locus YHR142W, strain chs7, stronger effect = lower value 1.03 and 1.01 | locus YHR200W, strain rpn10, stronger effect = lower value 1.01 and 0.999 | locus YIL066C, strain RNR3, stronger effect = lower value 1.02 and 1.01 | locus YIL073C, strain SPO22, stronger effect = lower value 1.06 and 1.02 | locus YIL125W, strain kgd1, stronger effect = lower value 0.997 and 1.01 | locus YIR030C, strain dcg1, stronger effect = lower value 1.02 and 0.993 | locus YJL092W, strain hpr5, stronger effect = lower value 1.01 | locus YJL095W, strain BCK1 (second series), stronger effect = lower value 1.02 | locus YJL095W, strain BCK1, stronger effect = lower value 1.03 and 0.988 and 1.01 | locus YJL115W, strain asf1, stronger effect = lower value 1.01 and 1.02 | locus YJL129C, strain trk1, stronger effect = lower value 1.04 and 1.03 | locus YJL134W, strain LCB3, stronger effect = lower value 1.01 | locus YJL154C, strain vps35, stronger effect = lower value 1.02 and 1.01 | locus YJL164C, strain tpk1, stronger effect = lower value 1.01 and 1.02 | locus YJL166W, strain qcr8, stronger effect = lower value 1.02 | locus YJL168C, strain set2, stronger effect = lower value 1.01 and 0.999 | locus YJL187C, strain SWE1 (second series), stronger effect = lower value 1.02 and 1.01 | locus YJL187C, strain SWE1, stronger effect = lower value 1.02 and 1.01 | locus YJR043C, strain POL32, stronger effect = lower value 1.02 and 1 | locus YJR066W, strain TOR1, stronger effect = lower value 0.971
